In paper PMC7862700, “An all-to-all approach to the identification of sequence-specific readers for epigenetic DNA modifications on cytosine”:

Legend:
Assay in all cases: DAPPL (digital affinity profiling via proximity ligation, sequencing); 10 mM Tris-HCl pH 7.5, 50 mM NaCl, 1 mM DTT, 4% glycerol, room temperature, 30 min; GST-TFs on glutathione beads, 16-mer random dsDNA library, 0.1% formaldehyde crosslink after washing; high values mean tight binding
FEV = target: T1, FEV (Homo sapiens, UniProt Q99581 1-238); details: protein: recombinant; tags: N-terminal GST; dsDNA, one strand shown
T1 sequence: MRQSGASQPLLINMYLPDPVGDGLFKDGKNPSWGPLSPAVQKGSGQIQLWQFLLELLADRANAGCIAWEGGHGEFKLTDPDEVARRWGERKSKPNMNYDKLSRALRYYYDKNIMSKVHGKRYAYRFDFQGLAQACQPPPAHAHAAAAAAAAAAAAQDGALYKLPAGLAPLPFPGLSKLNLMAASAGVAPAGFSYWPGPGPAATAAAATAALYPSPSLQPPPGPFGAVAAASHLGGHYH
Summary of the method: (§1)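 Binding signal is each hexamer's read frequency for a factor divided by its frequency in the tag-only sample. The factors were GST-fused human transcription factors from yeast, captured on glutathione beads, DNA-barcoded and pooled with that sample. Pools were incubated with 200 nmole of a random double-stranded 16-mer DNA library in Tris/NaCl/DTT/glycerol buffer at room temperature for 30 min, then washed, crosslinked with 0.1% formaldehyde, proximity-ligated with BsaI/T4 ligase (1 h, 37 °C), PCR-amplified and sequenced on an Illumina NextSeq500.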

ETV5 = ETV5 (Homo sapiens, UniProt P41161 1-510); details: protein: recombinant; tags: N-terminal GST; dsDNA, one strand shown
Chain of ETV5 (P41161 whole entry): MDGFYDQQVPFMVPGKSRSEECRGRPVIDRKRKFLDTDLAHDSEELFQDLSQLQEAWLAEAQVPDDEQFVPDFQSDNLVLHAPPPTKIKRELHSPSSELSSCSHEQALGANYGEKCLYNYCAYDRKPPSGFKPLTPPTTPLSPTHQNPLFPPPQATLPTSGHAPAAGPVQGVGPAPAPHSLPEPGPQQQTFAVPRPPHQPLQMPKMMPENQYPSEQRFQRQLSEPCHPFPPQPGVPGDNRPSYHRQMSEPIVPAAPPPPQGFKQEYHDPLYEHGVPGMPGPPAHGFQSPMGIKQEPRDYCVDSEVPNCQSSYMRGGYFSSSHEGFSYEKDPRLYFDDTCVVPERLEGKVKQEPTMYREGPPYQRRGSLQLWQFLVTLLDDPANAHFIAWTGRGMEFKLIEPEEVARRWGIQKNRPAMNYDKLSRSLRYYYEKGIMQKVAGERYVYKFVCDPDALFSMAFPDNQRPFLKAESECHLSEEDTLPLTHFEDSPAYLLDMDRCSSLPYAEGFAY
Summary of the method: as §1

HSF1 = HSF1 (Homo sapiens, UniProt Q00613 1-529); details: protein: recombinant; tags: N-terminal GST; chain copies: 3; dsDNA, one strand shown
Chain of HSF1 (Q00613 whole entry): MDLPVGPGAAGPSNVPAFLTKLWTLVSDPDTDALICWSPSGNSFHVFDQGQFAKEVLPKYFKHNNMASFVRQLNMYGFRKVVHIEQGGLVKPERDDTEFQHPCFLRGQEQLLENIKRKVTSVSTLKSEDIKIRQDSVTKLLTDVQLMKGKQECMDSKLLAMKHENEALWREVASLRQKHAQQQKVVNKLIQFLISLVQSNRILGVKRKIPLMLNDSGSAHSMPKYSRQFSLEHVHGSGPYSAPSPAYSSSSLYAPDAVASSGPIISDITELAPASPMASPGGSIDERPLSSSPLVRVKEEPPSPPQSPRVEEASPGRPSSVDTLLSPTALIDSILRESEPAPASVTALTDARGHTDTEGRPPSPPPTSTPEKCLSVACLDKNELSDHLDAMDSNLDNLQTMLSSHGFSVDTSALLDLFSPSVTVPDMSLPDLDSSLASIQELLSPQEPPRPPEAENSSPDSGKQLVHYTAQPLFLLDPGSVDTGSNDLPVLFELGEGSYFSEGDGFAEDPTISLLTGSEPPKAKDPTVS
Summary of the method: as §1

SPIC = target: T2, SPIC (Homo sapiens, UniProt Q8N5J4 1-248); details: protein: recombinant; tags: N-terminal GST; dsDNA, one strand shown
T2 sequence: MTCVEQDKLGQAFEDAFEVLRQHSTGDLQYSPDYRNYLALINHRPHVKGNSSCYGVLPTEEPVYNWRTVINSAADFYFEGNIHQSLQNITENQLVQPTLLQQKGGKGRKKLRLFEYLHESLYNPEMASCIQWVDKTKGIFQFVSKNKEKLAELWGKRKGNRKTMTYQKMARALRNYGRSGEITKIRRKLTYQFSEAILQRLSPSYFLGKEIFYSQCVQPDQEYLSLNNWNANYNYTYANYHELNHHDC
Summary of the method: as §1

ELF4 = ELF4 (Homo sapiens, UniProt Q99607 1-663); details: protein: recombinant; tags: N-terminal GST; dsDNA, one strand shown
Chain of ELF4 (Q99607 whole entry): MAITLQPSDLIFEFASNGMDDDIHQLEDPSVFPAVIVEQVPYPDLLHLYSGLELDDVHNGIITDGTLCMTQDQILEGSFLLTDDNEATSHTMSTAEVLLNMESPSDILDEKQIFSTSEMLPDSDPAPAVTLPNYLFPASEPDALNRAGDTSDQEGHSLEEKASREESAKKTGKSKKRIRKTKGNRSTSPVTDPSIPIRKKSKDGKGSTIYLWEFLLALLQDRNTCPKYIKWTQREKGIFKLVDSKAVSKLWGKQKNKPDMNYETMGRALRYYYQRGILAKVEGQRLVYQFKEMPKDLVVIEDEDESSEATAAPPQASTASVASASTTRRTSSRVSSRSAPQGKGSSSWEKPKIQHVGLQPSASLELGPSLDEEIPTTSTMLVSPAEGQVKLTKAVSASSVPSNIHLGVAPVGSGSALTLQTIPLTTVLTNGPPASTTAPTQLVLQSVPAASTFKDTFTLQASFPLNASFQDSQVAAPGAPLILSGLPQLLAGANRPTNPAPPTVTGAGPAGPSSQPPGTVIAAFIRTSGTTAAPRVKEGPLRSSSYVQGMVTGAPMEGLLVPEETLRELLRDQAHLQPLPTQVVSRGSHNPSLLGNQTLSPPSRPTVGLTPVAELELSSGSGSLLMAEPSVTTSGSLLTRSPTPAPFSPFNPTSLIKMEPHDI
Summary of the method: as §1

ELK4 = target: T3, ELK4 (Homo sapiens, UniProt P28324-2 1-405); details: protein: recombinant; tags: N-terminal GST; dsDNA, one strand shown
T3 sequence: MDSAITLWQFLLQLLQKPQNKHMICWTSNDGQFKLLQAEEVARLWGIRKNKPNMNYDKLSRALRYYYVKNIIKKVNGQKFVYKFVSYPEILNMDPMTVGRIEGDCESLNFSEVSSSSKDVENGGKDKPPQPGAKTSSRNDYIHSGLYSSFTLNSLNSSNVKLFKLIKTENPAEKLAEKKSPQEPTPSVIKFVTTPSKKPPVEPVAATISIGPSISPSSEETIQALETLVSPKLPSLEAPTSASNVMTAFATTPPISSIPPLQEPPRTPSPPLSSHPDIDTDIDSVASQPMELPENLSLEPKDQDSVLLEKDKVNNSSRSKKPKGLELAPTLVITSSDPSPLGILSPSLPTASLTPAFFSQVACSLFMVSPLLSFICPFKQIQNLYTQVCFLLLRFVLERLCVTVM
Summary of the method: as §1

ETV2 = target: T4, ETV2 (Homo sapiens, UniProt O00321 1-342); details: protein: recombinant; tags: N-terminal GST; dsDNA, one strand shown
T4 sequence: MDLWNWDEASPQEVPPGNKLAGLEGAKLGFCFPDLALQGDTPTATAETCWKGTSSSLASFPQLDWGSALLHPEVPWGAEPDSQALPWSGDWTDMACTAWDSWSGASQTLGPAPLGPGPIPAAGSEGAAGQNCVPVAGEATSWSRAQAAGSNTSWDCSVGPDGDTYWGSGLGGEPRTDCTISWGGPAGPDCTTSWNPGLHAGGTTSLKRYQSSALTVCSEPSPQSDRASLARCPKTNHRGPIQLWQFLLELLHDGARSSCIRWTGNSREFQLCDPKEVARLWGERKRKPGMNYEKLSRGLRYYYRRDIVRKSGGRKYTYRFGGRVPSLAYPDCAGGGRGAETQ
Summary of the method: as §1

ELF3 = target: T5, ELF3 (Homo sapiens, UniProt P78545 1-371); details: protein: recombinant; tags: N-terminal GST; dsDNA, one strand shown
T5 sequence: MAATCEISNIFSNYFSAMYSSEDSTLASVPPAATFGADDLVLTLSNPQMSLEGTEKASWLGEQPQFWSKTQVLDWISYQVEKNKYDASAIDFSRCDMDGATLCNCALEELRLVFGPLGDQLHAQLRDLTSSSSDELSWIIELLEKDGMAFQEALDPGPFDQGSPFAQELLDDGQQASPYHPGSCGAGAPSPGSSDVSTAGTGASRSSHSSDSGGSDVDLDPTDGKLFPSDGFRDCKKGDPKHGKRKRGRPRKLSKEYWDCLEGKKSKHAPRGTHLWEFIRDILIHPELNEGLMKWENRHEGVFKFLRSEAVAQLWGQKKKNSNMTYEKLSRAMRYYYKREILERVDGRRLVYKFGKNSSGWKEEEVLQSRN
Summary of the method: as §1

CRX = CRX (Homo sapiens, UniProt O43186 1-299); details: protein: recombinant; tags: N-terminal GST; dsDNA, one strand shown
Chain of CRX (O43186 whole entry): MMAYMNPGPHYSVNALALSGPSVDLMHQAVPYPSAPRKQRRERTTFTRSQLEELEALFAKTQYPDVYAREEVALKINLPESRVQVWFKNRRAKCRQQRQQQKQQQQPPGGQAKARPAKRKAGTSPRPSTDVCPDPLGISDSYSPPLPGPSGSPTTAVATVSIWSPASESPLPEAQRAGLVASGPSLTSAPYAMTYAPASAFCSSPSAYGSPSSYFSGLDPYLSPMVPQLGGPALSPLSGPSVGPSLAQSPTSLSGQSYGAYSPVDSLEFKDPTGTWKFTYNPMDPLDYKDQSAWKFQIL
Summary of the method: as §1

ETV1 = ETV1 (Homo sapiens, UniProt P50549 1-477); details: protein: recombinant; tags: N-terminal GST; dsDNA, one strand shown
Chain of ETV1 (P50549 whole entry): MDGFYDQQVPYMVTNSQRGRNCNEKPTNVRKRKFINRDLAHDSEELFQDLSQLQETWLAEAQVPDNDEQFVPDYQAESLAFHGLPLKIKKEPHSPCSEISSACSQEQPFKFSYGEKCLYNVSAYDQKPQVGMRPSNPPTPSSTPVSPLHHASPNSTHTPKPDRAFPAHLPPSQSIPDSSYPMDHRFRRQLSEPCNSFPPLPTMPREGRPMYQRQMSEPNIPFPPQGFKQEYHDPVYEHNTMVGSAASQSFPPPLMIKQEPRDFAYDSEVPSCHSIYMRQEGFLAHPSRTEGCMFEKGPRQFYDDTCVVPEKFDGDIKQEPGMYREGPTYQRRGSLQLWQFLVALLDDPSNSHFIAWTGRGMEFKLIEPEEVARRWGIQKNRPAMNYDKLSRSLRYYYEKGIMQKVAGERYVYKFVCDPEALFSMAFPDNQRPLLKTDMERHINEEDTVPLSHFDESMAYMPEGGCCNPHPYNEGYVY
Summary of the method: as §1

ERF = target: T6, ERF (Homo sapiens, UniProt P50548 1-548); details: protein: recombinant; tags: N-terminal GST; dsDNA, one strand shown
T6 sequence: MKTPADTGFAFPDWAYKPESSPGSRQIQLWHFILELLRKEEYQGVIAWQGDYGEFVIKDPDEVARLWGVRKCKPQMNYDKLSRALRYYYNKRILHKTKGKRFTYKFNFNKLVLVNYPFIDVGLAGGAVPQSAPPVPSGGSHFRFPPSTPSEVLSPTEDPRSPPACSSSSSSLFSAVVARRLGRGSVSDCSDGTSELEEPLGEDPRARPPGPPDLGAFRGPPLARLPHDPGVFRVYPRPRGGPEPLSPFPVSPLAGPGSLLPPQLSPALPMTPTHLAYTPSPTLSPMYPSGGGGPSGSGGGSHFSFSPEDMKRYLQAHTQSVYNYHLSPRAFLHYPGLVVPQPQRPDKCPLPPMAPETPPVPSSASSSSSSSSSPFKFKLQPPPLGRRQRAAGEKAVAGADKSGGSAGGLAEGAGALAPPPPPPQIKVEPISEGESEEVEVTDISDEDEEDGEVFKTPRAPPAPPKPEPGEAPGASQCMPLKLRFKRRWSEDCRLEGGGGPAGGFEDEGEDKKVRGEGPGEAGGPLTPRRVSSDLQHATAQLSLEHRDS
Summary of the method: as §1

ETV3L = target: T7, ETV3L (Homo sapiens, UniProt Q6ZN32 1-361); details: protein: recombinant; tags: N-terminal GST; dsDNA, one strand shown
T7 sequence: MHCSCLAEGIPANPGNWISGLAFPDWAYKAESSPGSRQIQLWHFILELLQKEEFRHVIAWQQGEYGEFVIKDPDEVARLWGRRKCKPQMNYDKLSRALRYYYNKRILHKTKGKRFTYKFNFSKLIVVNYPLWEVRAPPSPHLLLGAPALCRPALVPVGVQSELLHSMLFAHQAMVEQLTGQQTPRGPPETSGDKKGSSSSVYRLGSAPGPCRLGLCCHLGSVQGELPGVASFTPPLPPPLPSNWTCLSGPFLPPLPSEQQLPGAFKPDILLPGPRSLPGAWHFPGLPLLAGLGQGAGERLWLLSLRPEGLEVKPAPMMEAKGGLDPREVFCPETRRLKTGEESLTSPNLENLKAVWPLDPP
Summary of the method: as §1

ETS2 = target: T8, ETS2 (Homo sapiens, UniProt P15036 1-469); details: protein: recombinant; tags: N-terminal GST; dsDNA, one strand shown
T8 sequence: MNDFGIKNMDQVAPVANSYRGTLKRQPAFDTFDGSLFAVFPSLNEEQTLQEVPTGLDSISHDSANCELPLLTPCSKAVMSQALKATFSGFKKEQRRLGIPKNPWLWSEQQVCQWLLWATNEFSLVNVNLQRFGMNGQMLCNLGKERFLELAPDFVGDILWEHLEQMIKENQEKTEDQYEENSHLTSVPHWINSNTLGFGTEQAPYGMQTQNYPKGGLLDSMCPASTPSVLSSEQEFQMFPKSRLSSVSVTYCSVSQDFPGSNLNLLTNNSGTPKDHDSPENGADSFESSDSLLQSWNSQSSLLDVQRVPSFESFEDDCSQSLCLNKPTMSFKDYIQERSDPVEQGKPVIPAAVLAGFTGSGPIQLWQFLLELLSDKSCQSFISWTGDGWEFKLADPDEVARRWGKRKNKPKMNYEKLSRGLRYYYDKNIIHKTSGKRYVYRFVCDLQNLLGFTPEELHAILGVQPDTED
Summary of the method: as §1

SPDEF = target: T9, SPDEF (Homo sapiens, UniProt O95238 1-335); details: protein: recombinant; tags: N-terminal GST; dsDNA, one strand shown
T9 sequence: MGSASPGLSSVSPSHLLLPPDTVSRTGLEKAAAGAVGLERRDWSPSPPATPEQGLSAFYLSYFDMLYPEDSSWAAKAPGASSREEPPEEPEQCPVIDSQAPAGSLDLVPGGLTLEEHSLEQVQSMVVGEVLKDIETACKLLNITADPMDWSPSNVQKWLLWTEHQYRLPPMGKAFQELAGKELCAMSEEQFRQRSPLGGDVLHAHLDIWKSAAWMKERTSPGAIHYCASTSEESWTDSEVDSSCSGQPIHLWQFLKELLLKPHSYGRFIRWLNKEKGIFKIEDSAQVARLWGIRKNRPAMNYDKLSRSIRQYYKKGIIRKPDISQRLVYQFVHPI
Summary of the method: as §1

ETV7 = target: T10, ETV7 (Homo sapiens, UniProt Q9Y603 1-341); details: protein: recombinant; tags: N-terminal GST; dsDNA, one strand shown
T10 sequence: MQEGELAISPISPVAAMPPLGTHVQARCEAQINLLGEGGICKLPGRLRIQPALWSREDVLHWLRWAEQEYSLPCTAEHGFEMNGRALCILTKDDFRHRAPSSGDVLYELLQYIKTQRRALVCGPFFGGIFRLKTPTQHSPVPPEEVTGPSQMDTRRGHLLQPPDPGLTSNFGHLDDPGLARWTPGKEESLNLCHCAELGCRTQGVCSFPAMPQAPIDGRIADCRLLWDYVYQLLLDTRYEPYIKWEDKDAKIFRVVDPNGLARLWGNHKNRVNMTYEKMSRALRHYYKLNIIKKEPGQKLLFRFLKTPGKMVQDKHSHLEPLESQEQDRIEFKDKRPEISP
Summary of the method: as §1

ELF5 = target: T11, ELF5 (Homo sapiens, UniProt Q9UKW6-2 1-255); details: protein: recombinant; tags: N-terminal GST; dsDNA, one strand shown
T11 sequence: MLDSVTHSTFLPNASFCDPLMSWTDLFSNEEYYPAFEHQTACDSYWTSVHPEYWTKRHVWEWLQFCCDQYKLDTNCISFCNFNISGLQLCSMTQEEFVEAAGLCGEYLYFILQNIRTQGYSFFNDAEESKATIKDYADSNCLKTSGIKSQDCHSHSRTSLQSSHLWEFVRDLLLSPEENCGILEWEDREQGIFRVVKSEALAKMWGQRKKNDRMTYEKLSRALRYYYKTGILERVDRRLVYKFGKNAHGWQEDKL
Summary of the method: as §1

ETV3 = target: T12, ETV3 (Homo sapiens, UniProt P41162-2 1-143); details: protein: recombinant; tags: N-terminal GST; dsDNA, one strand shown
T12 sequence: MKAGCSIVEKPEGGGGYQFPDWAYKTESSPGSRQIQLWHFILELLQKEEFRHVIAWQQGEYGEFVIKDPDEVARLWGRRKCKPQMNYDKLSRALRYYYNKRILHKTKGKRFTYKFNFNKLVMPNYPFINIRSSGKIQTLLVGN
Summary of the method: as §1

ETV6 = ETV6 (Homo sapiens, UniProt P41212 1-452); details: protein: recombinant; tags: N-terminal GST; dsDNA, one strand shown
Chain of ETV6 (P41212 whole entry): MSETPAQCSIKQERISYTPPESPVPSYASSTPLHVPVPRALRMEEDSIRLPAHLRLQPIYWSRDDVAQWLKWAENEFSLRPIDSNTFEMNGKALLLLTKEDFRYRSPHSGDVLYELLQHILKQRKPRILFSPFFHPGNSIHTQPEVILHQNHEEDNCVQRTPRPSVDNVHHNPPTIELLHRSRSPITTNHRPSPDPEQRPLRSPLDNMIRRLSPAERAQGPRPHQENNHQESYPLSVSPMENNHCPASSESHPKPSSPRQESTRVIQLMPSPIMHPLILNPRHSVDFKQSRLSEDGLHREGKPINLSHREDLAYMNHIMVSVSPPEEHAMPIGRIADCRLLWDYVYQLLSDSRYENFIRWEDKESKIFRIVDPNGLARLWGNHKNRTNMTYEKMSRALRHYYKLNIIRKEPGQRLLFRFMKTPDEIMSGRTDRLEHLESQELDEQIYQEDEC
Summary of the method: as §1

GAAGCT
binding signal (FEV): 1.48 fold enrichment (6-mer frequency, TF over GST control) | binding signal (ETV5): 1.62 fold enrichment (6-mer frequency, TF over GST control) | binding signal (HSF1): 1.74 fold enrichment (6-mer frequency, TF over GST control) | binding signal (SPIC): 1.44 fold enrichment (6-mer frequency, TF over GST control) | binding signal (ELF4): 1.49 fold enrichment (6-mer frequency, TF over GST control) | binding signal (ELK4): 1.69 fold enrichment (6-mer frequency, TF over GST control) | binding signal (ETV2): 1.56 fold enrichment (6-mer frequency, TF over GST control) | binding signal (ELF3): 1.47 fold enrichment (6-mer frequency, TF over GST control) | binding signal (CRX): 1.47 fold enrichment (6-mer frequency, TF over GST control) | binding signal (ETV1): 1.57 fold enrichment (6-mer frequency, TF over GST control) | binding signal (ERF): 1.59 fold enrichment (6-mer frequency, TF over GST control) | binding signal (ETV3L): 1.58 fold enrichment (6-mer frequency, TF over GST control) | binding signal (ETS2): 1.54 fold enrichment (6-mer frequency, TF over GST control) | binding signal (SPDEF): 1.51 fold enrichment (6-mer frequency, TF over GST control) | binding signal (ETV7): 1.54 fold enrichment (6-mer frequency, TF over GST control) | binding signal (ELF5): 1.71 fold enrichment (6-mer frequency, TF over GST control) | binding signal (ETV3): 1.75 fold enrichment (6-mer frequency, TF over GST control) | binding signal (ETV6): 1.59 fold enrichment (6-mer frequency, TF over GST control)
